Inconclusive results are not listed. Activity calls are given as the source filed them. How the source made its calls: active means hit-call score of the fitted dose curve at least 0.9, where 1 is the maximum; inconclusive means response in the unintended direction; inactive means score below 0.9.

Among the data in PubChem BioAssay (EPA / NIEHS) are AC50 and outcome values, retold here.

In assay [1] the target is human Adenosine A1 Receptor (AdoRA1), ADORA1 (gene 134) (UniProt P30542). Nature of the assay: NVS_GPCR_hAdoRA1: NovaScreen (NVS) G Protein-Coupled Receptor Assay for human Adenosine A1 Receptor (AdoRA1) (AID 2283254). The procedure, abridged: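 Hum. cortical membranes + radioligand, cmpd 1 h; filtration, scintillation count. Readout = decrease vs DMSO. Primary 25 uM dup; hits → conc. series.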
Sequence of human Adenosine A1 Receptor (AdoRA1), ADORA1 (gene 134) (P30542 whole entry, looked up): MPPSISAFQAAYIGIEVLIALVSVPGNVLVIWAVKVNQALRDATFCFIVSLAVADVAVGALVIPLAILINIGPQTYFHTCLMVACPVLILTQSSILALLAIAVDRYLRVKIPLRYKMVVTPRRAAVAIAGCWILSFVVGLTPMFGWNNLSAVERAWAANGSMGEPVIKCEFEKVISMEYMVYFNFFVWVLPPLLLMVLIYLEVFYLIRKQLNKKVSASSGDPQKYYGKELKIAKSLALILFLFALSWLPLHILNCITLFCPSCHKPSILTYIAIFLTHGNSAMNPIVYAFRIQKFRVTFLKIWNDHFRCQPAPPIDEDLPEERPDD

Assay [2] relates to bovine Angiotensin II Receptor Type 2 (AT2), gene 407157. The experiment in a line: NVS_GPCR_bAT2: NovaScreen (NVS) G Protein-Coupled Receptor Assay for bovine Angiotensin II Receptor Type 2 (AT2) (AID 2283240). In outline:
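Radioligand displacement on bovine cerebellar membranes, 1 hour incubation, filter-based scintillation counting; loss of signal vs DMSO. Duplicate single-point screen at 25 uM, then concentration-response to 50 uM maximum.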

Assay [3] deals with human Serotonin, 5-Hydroxytryptamine Receptor 2A (5HT2A), HTR2A (gene 3356) (UniProt P28223). The experiment in a line: NVS_GPCR_h5HT2A: NovaScreen (NVS) G Protein-Coupled Receptor Assay for human Serotonin, 5-Hydroxytryptamine Receptor 2A (5HT2A) (AID 2283249). In outline: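 Radioligand displacement on human cortex tissue extract, counted by filtration and scintillation 1.5 h post-dosing. Initial single-concentration screen at 25 uM in duplicate, concentration series in follow-up; DMSO as baseline.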
Sequence of human Serotonin, 5-Hydroxytryptamine Receptor 2A (5HT2A), HTR2A (gene 3356) (P28223 whole entry, looked up): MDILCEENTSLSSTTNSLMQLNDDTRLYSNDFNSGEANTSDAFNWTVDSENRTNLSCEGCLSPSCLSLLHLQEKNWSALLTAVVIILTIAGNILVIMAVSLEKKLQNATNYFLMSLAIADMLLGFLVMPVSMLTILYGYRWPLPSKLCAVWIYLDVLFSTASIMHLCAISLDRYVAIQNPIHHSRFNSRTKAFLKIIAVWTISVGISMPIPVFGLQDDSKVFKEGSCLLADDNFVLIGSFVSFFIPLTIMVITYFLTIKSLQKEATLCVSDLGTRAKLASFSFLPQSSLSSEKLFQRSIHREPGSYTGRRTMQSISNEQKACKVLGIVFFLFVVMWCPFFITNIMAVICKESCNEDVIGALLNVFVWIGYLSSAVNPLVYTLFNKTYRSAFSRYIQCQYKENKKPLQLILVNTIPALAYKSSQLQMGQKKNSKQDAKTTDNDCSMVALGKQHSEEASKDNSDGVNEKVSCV

Assay [4] deals with guinea pig Muscarinic, Peripheral (Mperiperal) Receptor, Non-selective Binding, gene 100379235. Nature of the assay: NVS_GPCR_gMPeripheral_NonSelective: NovaScreen (NVS) G Protein-Coupled Receptor Assay for guinea pig Muscarinic, Peripheral (Mperiperal) Receptor, Non-selective Binding (AID 2283250). In outline:
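Screened in duplicate at 25 uM, hits retested in concentration series to 50 uM max, using bladder membrane radioligand displacement from guinea pig. Filtration and scintillation counting 1 h post-dose, fitted relative to DMSO.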

Assay [5] deals with guinea pig Opioid, Kappa 1 Receptor (OpiateK), OPRK1 (gene 100135587) (UniProt P41144). Nature of the assay: NVS_GPCR_gOpiateK: NovaScreen (NVS) G Protein-Coupled Receptor Assay for guinea pig Opioid, Kappa 1 Receptor (OpiateK) (AID 2283252).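 Further: active means reduced radioligand binding relative to DMSO.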 The procedure, abridged: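 Radioligand binding to kappa opioid receptor in guinea pig cerebellar membranes, read by filtration and scintillation at 2 h. Compounds first tested in duplicate at 25 uM, then actives in concentration series; signal loss fitted against DMSO.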
Sequence of guinea pig Opioid, Kappa 1 Receptor (OpiateK), OPRK1 (gene 100135587) (P41144 whole entry, looked up): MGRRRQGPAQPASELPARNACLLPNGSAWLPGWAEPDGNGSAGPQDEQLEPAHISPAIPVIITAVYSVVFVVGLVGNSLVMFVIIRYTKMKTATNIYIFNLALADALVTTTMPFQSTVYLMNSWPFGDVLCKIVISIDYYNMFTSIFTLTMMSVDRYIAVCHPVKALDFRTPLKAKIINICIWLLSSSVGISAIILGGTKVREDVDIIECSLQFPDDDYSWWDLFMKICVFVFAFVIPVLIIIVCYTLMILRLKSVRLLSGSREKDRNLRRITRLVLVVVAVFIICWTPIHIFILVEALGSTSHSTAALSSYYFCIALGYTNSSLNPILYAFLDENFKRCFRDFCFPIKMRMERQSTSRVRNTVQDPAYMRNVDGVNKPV

For assay [6], the target named is human Serotonin, 5-Hydroxytryptamine Receptor 7 (5HT7), HTR7 (gene 3363) (UniProt P34969). Nature of the assay: NVS_GPCR_h5HT7: NovaScreen (NVS) G Protein-Coupled Receptor Assay for human Serotonin, 5-Hydroxytryptamine Receptor 7 (5HT7) (AID 2283255).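 Further: hits reduce specific radioligand binding relative to DMSO.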 In outline:
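Filter-bound radioactivity counted after 1 h, with loss of specific radioligand binding fitted against DMSO. Membrane protein came from CHO cells expressing human 5HT7. Chemicals were tested first at 25 uM in duplicate, then in concentration series if active.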

Assay [7] addresses human Serotonin, 5-Hydroxytryptamine Receptor 5A (5HT5A), HTR5A (gene 3361) (UniProt P47898). The experiment in a line: NVS_GPCR_h5HT5A: NovaScreen (NVS) G Protein-Coupled Receptor Assay for human Serotonin, 5-Hydroxytryptamine Receptor 5A (5HT5A) (AID 2283251). The procedure, abridged: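 Membranes from HEK293 cells, radioligand binding read by filtration and scintillation after 1 h. Single-concentration duplicate testing at 25 uM, then concentration-response for actives; positive-direction fitting relative to DMSO.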

In assay [8] the target is human Adrenergic, Alpha 2A Receptor (Adra2A), ADRA2A (gene 150) (UniProt P08913). The experiment in a line: NVS_GPCR_hAdra2A: NovaScreen (NVS) G Protein-Coupled Receptor Assay for human Adrenergic, Alpha 2A Receptor (Adra2A) (AID 2283257). The procedure, abridged: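 Displacement of a specific radioligand from HT29 membrane protein was counted by filter scintillation after 1 h. Compounds were screened in duplicate at 25 uM, and actives were retested in concentration series. Fitting was positive-direction against DMSO.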
Sequence of human Adrenergic, Alpha 2A Receptor (Adra2A), ADRA2A (gene 150) (P08913 whole entry, looked up): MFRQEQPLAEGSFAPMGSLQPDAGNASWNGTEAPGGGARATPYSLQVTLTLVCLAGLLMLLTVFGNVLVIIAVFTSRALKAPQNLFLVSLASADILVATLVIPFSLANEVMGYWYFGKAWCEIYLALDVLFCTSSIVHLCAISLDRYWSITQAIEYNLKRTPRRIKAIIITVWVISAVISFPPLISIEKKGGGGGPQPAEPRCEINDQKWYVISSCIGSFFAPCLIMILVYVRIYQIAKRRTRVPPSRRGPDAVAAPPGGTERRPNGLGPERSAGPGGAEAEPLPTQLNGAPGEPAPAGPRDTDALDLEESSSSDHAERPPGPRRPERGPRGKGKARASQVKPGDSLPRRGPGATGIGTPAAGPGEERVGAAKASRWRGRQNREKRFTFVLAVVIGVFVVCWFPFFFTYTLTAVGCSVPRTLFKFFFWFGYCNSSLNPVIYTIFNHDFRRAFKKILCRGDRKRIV

The target of assay [9] is human Adrenergic, Beta 1 Receptor (Adrb1), ADRB1 (gene 153) (UniProt P08588). The experiment in a line: NVS_GPCR_hAdrb1: NovaScreen (NVS) G Protein-Coupled Receptor Assay for human Adrenergic, Beta 1 Receptor (Adrb1) (AID 2283258). In outline: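 Membranes/protein extracted from human neuroepithelioma cells, radioligand competition binding read by filtration and scintillation 2 h post-dose. Single 25 uM duplicate screen, then concentration-response follow-up; DMSO as negative control.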
Sequence of human Adrenergic, Beta 1 Receptor (Adrb1), ADRB1 (gene 153) (P08588 whole entry, looked up): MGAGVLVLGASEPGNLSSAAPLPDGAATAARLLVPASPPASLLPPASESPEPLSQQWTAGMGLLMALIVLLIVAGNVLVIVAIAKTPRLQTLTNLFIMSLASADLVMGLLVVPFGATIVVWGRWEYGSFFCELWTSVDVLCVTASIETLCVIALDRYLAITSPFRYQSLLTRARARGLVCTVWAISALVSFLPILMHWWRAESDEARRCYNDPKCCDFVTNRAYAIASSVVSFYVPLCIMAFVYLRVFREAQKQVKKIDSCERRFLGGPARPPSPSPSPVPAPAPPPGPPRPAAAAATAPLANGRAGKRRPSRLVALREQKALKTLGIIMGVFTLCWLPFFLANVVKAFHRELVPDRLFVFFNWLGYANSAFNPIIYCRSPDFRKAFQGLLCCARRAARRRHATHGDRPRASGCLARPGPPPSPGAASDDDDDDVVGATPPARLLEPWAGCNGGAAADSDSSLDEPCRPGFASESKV

Assay [10] deals with human Adrenergic, Alpha 2c Receptor (Adra2C), ADRA2C (gene 152) (UniProt P18825). The experiment in a line: NVS_GPCR_hAdra2C: NovaScreen (NVS) G Protein-Coupled Receptor Assay for human Adrenergic, Alpha 2c Receptor (Adra2C) (AID 2283259). In outline:
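Screened first in duplicate at 25 uM, with actives then run as concentration series. Membranes from Sf9 cells were exposed for 1 h, and displacement of radioligand was counted after filtration, using DMSO as baseline.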

The subject of assay [11] is guinea pig Leukotriene B4 Receptor (LTB4), gene 100379538. The experiment in a line: NVS_GPCR_gLTB4: NovaScreen (NVS) G Protein-Coupled Receptor Assay for guinea pig Leukotriene B4 Receptor (LTB4) (AID 2283247). In outline: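 Membranes from guinea pig spleen incubated 2 h with radioligand and compound; bound counts measured by filtration and scintillation. Screened first at 25 uM in duplicate, then actives titrated to a 50 uM top concentration relative to DMSO.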

Assay [12] concerns the target Adenosine receptor A1 (Bos taurus) (UniProt P28190). The experiment in a line: NVS_GPCR_bAdoR_NonSelective: NovaScreen (NVS) G Protein-Coupled Receptor Assay for bovine Adenosine Receptor (AdoR), Non-selective Binding (AID 2283244). The procedure, abridged: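 Cell-free binding with membranes from bovine striatum: radioligand displaced by test chemical, read after 1 h by filtration and scintillation. Single-point 25 uM duplicate primary, 50 uM top concentration in follow-up curves, DMSO baseline.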

Sequence of human Serotonin, 5-Hydroxytryptamine Receptor 7 (5HT7), HTR7 (gene 3363) (P34969 whole entry, looked up): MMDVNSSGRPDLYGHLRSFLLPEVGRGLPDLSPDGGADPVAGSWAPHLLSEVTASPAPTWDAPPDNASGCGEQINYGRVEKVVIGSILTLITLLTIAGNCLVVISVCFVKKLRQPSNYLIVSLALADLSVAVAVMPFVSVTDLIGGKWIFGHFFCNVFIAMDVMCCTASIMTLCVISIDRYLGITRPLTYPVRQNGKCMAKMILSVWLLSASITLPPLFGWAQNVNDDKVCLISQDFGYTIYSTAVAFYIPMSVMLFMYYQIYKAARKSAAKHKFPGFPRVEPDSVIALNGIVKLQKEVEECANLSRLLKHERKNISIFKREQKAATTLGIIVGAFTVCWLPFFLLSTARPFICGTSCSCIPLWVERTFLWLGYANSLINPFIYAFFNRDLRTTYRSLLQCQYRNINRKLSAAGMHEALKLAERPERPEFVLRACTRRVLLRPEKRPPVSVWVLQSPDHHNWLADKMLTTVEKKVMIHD
Sequence of human Serotonin, 5-Hydroxytryptamine Receptor 5A (5HT5A), HTR5A (gene 3361) (P47898 whole entry, looked up): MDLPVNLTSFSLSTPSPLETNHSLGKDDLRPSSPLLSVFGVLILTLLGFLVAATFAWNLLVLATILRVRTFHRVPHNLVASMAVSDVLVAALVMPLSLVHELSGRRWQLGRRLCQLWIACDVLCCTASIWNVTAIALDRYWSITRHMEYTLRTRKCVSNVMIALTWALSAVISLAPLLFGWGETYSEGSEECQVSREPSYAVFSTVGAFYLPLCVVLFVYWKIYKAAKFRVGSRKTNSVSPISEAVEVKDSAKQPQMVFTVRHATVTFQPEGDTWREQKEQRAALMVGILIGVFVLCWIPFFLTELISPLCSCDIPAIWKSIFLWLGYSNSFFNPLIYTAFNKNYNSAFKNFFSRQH
Sequence of Adenosine receptor A1 (Bos taurus) (P28190 whole entry, looked up): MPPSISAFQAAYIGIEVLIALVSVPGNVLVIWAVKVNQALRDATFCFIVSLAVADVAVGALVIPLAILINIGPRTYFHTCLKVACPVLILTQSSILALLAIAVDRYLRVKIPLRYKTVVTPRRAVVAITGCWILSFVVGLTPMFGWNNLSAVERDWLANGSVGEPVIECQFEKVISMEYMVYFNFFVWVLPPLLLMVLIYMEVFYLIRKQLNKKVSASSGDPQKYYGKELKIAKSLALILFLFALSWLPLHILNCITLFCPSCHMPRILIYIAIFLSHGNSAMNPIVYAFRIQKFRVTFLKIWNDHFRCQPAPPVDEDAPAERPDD
Sequence of human Adrenergic, Alpha 2c Receptor (Adra2C), ADRA2C (gene 152) (P18825 whole entry, looked up): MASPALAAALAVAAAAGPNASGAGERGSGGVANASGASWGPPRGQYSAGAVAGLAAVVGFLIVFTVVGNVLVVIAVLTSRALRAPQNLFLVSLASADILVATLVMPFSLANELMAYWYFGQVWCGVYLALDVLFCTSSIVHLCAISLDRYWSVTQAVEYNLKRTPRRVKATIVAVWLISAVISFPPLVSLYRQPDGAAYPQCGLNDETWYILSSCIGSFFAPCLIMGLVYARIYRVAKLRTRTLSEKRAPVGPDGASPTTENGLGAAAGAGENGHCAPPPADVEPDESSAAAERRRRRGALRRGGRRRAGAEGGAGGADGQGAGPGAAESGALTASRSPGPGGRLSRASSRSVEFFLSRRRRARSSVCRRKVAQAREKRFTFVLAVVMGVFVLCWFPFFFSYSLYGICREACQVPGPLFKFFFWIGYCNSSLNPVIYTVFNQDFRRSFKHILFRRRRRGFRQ

`COc1ccc(-n2nc(C(F)F)cc2-c2ccc(S(C)=O)cc2)cc1` (stereo not given): the AC50 in assay [1] is 5.7 µM (active).
Consider `CNS(=O)(=O)c1cc(C(=O)N2CCC(CCN3C4CCC3CC(n3c(C)nc5ccccc53)C4)(c3cccc(F)c3)CC2)c(Cl)cc1F` (stereo not given), for which the call in assay [2] was inactive. Moreover, the AC50 was 1.52 µM (active) in [3], 5.36 µM (active) in assay [4], 0.935 µM (active) in assay [5] and 4.35 µM (active) in [6].
On to `CCOC(=O)COc1ccc2c(c1)CC(NCC(O)c1cccc(Cl)c1)CC2` (stereo not given), for which the AC50 in assay [3] was 12.1 µM (active); in assay [4], 22.9 µM (active); in assay [7], 18.8 µM (active); in [6] it was 22.9 µM (active); in [8], 7.53 µM (active); in assay [9], 3.33 µM (active). In addition, in [10], the AC50 was 3.81 µM (active).
As to `O=C(O)c1cccc(Oc2ccccc2)c1`, the result in assay [11] was inactive.
With `CCC(C)(C)C(=O)O[C@H]1C[C@@H](C)C=C2C=C[C@H](C)[C@H](CC[C@@H]3C[C@@H](O)CC(=O)O3)[C@H]21`, in [7], the outcome was inactive. For the same molecule, the AC50 in assay [6] was 11.8 µM (active).
In the case of `O=C(O)CCN(C1(C(=O)NO)CCCC1)S(=O)(=O)c1ccc(Oc2ccc(F)cc2)cc1`, the AC50 in [11] is 0.951 µM (active).
In the case of `Cn1c(=O)c2c(ncn2C)n(C)c1=O`, in assay [12], the AC50 is 25 µM (active).
As to `COc1ccc(/C=C/S(=O)(=O)NC(=O)c2ccc(C)cc2Cl)cc1`, the AC50 in [2] is 15.2 µM (active). For the same molecule, the result in assay [11] was inactive.
